High-throughput results: PubChem, National Center for Advancing Translational Sciences (NCATS)
Sampled rows, rich in hits. Any-hit rate of the full collection: about 9.3%.
ELG1 genotoxic = inducers of genotoxicity in HEK293T ELG1-luciferase cells. HEK293T ELG1-luciferase reporter, luminescence, 16 h. Potency, µM (top dose mostly 46 µM), for the others: at the top dose activity change, positive = activation, most hits filed as activators. 330,000 tested, 1.3% active. AID 504466; also: % of control where 0% means no effect; nearly all actives have a fitted effect of over 60% in size
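HEK293T cells expressing luciferase-tagged ELG1 were exposed to compound or DMSO vehicle for 16 hr at 37 °C and 5% CO2. Luciferase activity was then measured with ONE-Glo after 30 min at room temperature.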
SMN2 splice up = enhancers of SMN2 splice variant expression | HEK293 SMN2-luciferase splicing reporter, luminescence, 30-36 h | Potency, µM (doses to about 46.1 µM), for inactives: at the top dose activity change, positive = activation, most hits filed as activators | 210,000 tested, 2.8% active | AID 1458; also: % of control where 0% means no effect; nearly all actives have a fitted effect of over 55% in size
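HEK293 cells carry an SMN2 minigene-luciferase reporter in which exon 7 inclusion puts luciferase in frame. Cells were seeded at 2000 cells/well, attached for 10-12 hours, then exposed to compounds for 30-36 hours at 37C before ONE-Glo luminescence.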
NPC1 prom act = NPC1 promoter activation; 320,000 tested, 2.4% active; Potency, µM (top dose mostly 9.22 µM), for the others: at the highest dose activation, usual class: activators; Huh7 NPC1 promoter luciferase reporter, 24 h; also: % of control where 0% means no effect; nearly all actives have a fitted effect of over 60% in size
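Stable NPC1-promoter luciferase Huh7 line; cpd (DMSO) 24 h, 37 °C, 5% CO2; Amplite luciferase reagent 10 min RT; luminescence readout. qHTS format.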
ELG1 repair inh = blocks ELG1-dependent DNA repair in HEK293T cells | HEK293T ELG1-luciferase reporter, luminescence, 16 h; DNA damage induced by 5-fluorouridine | Potency, µM (top dose mostly 46.1 µM), for inactives: top-dose activity change, negative = inhibition, actives largely listed as inhibitors | 330,000 tested, 2.3% active | AID 504467; also: % is scaled to controls: 0 for no effect and ±100 for the full control effect; nearly all actives have a fitted effect of over 55% in size
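Overnight (16 hr) co-exposure of 2,000 cells/well to 5-fluorouridine and compound at 37 °C preceded detection. Luciferase was quantified via ONE-Glo luminescence; loss of signal denotes inhibition.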
Rab9 prom act = activates the Rab9 promoter; Huh7 Rab9 promoter-luciferase reporter, luminescence, 24 h; AID 485297; 320,000 tested, 2.8% active; Potency, µM (series often up to 9.22 µM), inactives show at the highest dose activation, negative = inhibition, hits mostly activators; also: % of control where 0% means no effect; nearly all actives have a fitted effect of over 60% in size
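Steps: seed 1500 Huh7 Rab9-luc cells per well, rest 2 h at 37 °C; add compound in DMSO; incubate 24 h; add luciferase reagent, 10 min ambient; read luminescence.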
FLuc counter = inhibits or activates purified firefly luciferase, miR-21 counter-screen; AID 588342; purified FLuc, Km substrates, luminescence inhibition; 360,000 tested, 6.9% active; Potency, µM (highest dose often 57.5 µM), for inactives: at the top dose activity change, negative = inhibition, actives largely listed as inhibitors; P08659;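 also: plate controls were vehicle for no effect and reference inhibitor for full effect; nearly all actives have a fitted effect of over 55% in size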
Target sequence (P08659 whole entry, looked up): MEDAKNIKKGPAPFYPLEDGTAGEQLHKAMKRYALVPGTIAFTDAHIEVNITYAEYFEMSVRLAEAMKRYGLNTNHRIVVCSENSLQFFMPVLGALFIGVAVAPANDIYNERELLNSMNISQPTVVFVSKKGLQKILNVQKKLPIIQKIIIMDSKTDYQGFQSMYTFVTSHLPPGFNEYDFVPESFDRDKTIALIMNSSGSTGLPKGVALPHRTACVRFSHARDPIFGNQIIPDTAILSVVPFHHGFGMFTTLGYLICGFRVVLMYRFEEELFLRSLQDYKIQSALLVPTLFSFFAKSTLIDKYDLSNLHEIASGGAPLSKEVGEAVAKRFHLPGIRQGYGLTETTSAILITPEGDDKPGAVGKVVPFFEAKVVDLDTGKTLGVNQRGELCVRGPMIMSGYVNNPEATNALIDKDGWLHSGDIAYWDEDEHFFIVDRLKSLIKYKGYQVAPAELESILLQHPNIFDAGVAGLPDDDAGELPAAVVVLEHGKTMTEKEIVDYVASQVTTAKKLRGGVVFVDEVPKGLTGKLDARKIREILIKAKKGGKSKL
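Biochemical qHTS of compounds, final roughly 60 µM downward over six points, against 10 nM purified firefly luciferase using Km concentrations of substrates (10 uM D-luciferin, 10 uM ATP) in Tris acetate pH 7.5 buffer; luminescence output.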
Starred values were filed as active, the others as inactive; ? = inconclusive; nt = not tested or not shown; [ ] = dose if it differs, or a comment. Calls follow the shape of the dose curve; as a rule, active = well fitted curve in the direction sought with a large enough effect; inconclusive = small, poorly fitted or top-dose-only effect, or another doubt; inactive = no such curve, though single readings can be large; an effect the other way counts as inactive or inconclusive. Potency is read from the fitted curve at half-maximal effect.

SMILES	ELG1 genotoxic	SMN2 splice up	NPC1 prom act	ELG1 repair inh	Rab9 prom act	FLuc counter
COc1cccc(OCc2cc(C(=O)NCC3CCCCC3)no2)c1	3%	nt	-2%	?	5%	?
COc1ccc2oc(C(=O)NCC3CCCO3)c(C)c2c1 (stereo unspecified)	?	nt	?	?	4µM*	13µM*
Fc1ccc(-c2cn(-c3ccccc3)c3[n+]2CCS3)cc1	-13%	nt	1%	21µM*	-14%	-2%
C(=C\c1ccccc1)/C=N/Nc1nc(N2CCOCC2)nc(N2CCOCC2)n1	-1%	-4%	2%	-24%	-7%	2%
CCN(CC(=O)Nc1c(F)cccc1F)C(=O)c1ccccn1	-2%	nt	-1%	25%	0%	3%
CCOC(=O)c1sc(=NC(=O)c2ccc(Cl)s2)n(C)c1C	1.2µM*	7.9µM*	?	?	?	0.67µM*
COc1ccc(CNC(=O)c2c(C)oc3c2C(=O)c2ccccc2C3=O)cc1	-11%	-111%	2%	-6%	-4%	5%
COc1ncnc2sc(-c3ccccc3)cc12	?	?	?	?	3.2µM*	12µM*
CCCCN(C)CCNC(=O)C1CCN(c2nc3ccc(CC)cc3s2)CC1	nt	10%	nt	nt	nt	12µM*
O=C(Nc1ccc(OC(=O)c2ccco2)cc1)c1ccco1	7%	17%	9%	22%	4%	4.8µM*
CN(C)/C=C/C(=O)c1ccc2noc(-c3ccc(F)cc3)c2c1	-9%	nt	-3%	8.2µM*	-5%	?
c1ccc2nc(CC[C@@H]3CCCCN3)ccc2c1	nt	19%[9.22 µM]	nt	nt	nt	nt
C[C@@H]1C[C@@H]2[C@H]3CCC4=CC(=O)C=C[C@]4(C)[C@]3(F)[C@@H](O)C[C@]2(C)[C@@]1(O)C(=O)CO	nt	-6%[20.6 µM]	nt	nt	nt	nt
Cc1cc(O)c(C(=O)/C=C/c2ccccc2Br)c(=O)o1	12%	nt	4%	?	-18%	?
C[N+](C)(C)CCCCCC(=O)/C=N/O	0%	nt	-4%	14%	-3%	4%
O=C(CS(=O)(=O)Cc1ccccc1)N1CCc2ccccc2C1	?	26%	13%	?	-4%	-2%
Cc1cc(C(=O)OCC(=O)NC2CCS(=O)(=O)C2)c2ccccc2n1 (stereo unspecified)	5%	1%	-5%	14%	1%	3%
CC(C)C(=O)Nc1nnc(SCC(=O)Nc2ccc3c(c2)OCO3)s1	-1%	4%	-5%	?	-1%	4%
CSc1nc(-c2ccc(N(C)C)cc2)c(C#N)c(=O)n1C	?	nt	?	?	?	12µM*
CC(C)(C)NC(=O)c1ccc2nccnc2c1	0%	-5%	1%	4%	1%	4%
Cc1cc2nc(-c3cccnc3SCC(=O)NC(C)C)[nH]c2cc1C	23µM*	11µM*	2.8µM*	?	2.2µM*	2.7µM*
COc1ccccc1/C=C/C(=O)NCCC1=CCCCC1	?	11µM*	4µM*	?	3.2µM*	11µM*
Cc1cc2c(c(C)nn2-c2ccccc2)c(=O)o1	10%	-1%	-1%	?	6%	-2%
O=C(Nc1ccc(/C=C/c2nc3ccccc3o2)cc1)c1c(F)cccc1F	1.5µM*	8.9µM*	3.2µM*	?	2µM*	2.1µM*
COc1ccc(CNC(=O)Nc2cccs2)cc1OC	1%	2%	0%	-1%	-1%	-1%
SMILES	ELG1 genotoxic	SMN2 splice up	NPC1 prom act	ELG1 repair inh	Rab9 prom act	FLuc counter
COc1ccc(NC(=O)c2ccc(COc3ccccc3)o2)c(OC)c1	-3%	nt	-2%	-15%	-3%	-8%
COc1cccc(Nc2cc(C)c3ccccc3n2)c1	?	nt	25%	?	-3%[1.84 µM]	24µM*
NC(=S)N/N=C/c1ccccc1	1%	22%	1%	17%	-10%	0%
CCOC(=O)c1cc(-c2ccccc2)sc1NC(=O)CC	-3%	-1%	-6%	-15%	2%	6%
CC(C)(C)c1cc(NCc2ccccn2)n2ncc(-c3ccccc3)c2n1	-2%	nt	23%	4%	17%	17µM*
O=C(COc1ccc(Br)cc1)NCc1cn2ccccc2n1	-1%	nt	-4%	-5%	2%	-1%
CCOc1ccccc1NC(=O)c1ccc2ccccc2c1	0%	nt	?	21%	?	21µM*
Nc1ccc2ncccc2c1	4%	?	13%	?	5%	-11%
OCCN1CCN(c2nc(-c3ccccc3)c3cc(Br)ccc3n2)CC1	-9%	nt	0%	?	9%	-1%
Cn1cccc1/C=C(/C#N)C(N)=S	-1%	16%	-2%	-24%	2%	-11%
N#CCn1cc(/C=N/NC(=O)c2cc3c(ccc4ccccc43)o2)c2ccccc21	-3%	nt	-13%	-22%	-5%	?
COc1ccc(C2NC(=O)CS2)cc1 (stereo unspecified)	6%	-2%	0%	?	2%	-2%
CC(=O)c1ccc(NC(=O)Nc2ccc3c(c2)N(C)C(=O)CS3)cc1	-13%	-20%	0%	18µM*	16%	24µM*
COc1ccccc1NC(=O)c1ccc(NC(=O)C2CC2C)cc1 (stereo unspecified)	0%	nt	nt	-16%	nt	nt
CC(=O)Nc1ccccc1OCC(=O)c1cc(C)n(Cc2cccs2)c1C	10µM*	-109%	-17%	?	-22%	?
CSc1nc(O)c(/C=C2\C=Nc3ccccc32)[nH]1	?	?	21%	?	?	11µM*
COc1ccc2c(c1)CC/C(=C\C=C\c1ccccc1OC)C2=O	9%	11µM*	?	?	?	2.1µM*
COc1cccc(-c2nnc(-c3ccco3)o2)c1	?	11µM*	2.5µM*	?	2.5µM*	9.5µM*
